Experimental data taken from PubChem BioAssay (EPA / NIEHS).
Results filed as inconclusive are left out. Calls of active or inactive are those of the source. Rule for the calls, unless noted: active = hit-call score of the fitted dose curve at least 0.9, where 1 is the maximum; inactive = score below 0.9.

What was measured:
[1] = CCTE_Shafer_MEA_dev_firing_rate_mean: CCTE's Neural Network Formation Assay for Mean Firing Rate, Shafer Lab (AID 2284031);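 note: curve fitted for loss of firing so AC50 reflects decreased mean firing rate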
Procedure, shortened: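 Rat primary cortical neurons were seeded on multielectrode arrays and treated from plating through day 12, with redosing at each feed. Spontaneous spiking was recorded four times; mean firing rate AUC was fitted downward against DMSO.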

[2] = CCTE_Shafer_MEA_dev_per_burst_spike_percent: CCTE's Neural Network Formation Assay for Percent of Spikes in a Burst, Shafer Lab (AID 2284032);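 note: fitted as a decrease in burst spike percentage below DMSO baseline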
Procedure, shortened: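 Rat primary cortical neurons on 16-electrode MEA wells, dosed from plating day 0 for 12 days with renewal on DIV 5 and 9; spikes-in-bursts percentage averaged over bursting electrodes, collapsed as AUC across days 5, 7, 9, 12; loss direction versus DMSO.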

[3] = CCTE_Shafer_MEA_dev_active_electrodes_number: CCTE's Neural Network Formation Assay for Number of Active Electrodes, Shafer Lab (AID 2284040; active = hit-call score of the fitted dose curve at least 0.9, where 1 is the maximum;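 note: potency for loss of active electrodes versus DMSO so lower counts are hits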)
Procedure, shortened: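 Primary rat cortical neurons on 16-electrode MEA wells, exposed from day 0 through day 12 with compound renewed at DIV 5 and 9 feeds. Active electrodes (mean firing ≥5 spikes/min) counted at DIV 5, 7, 9, 12; trapezoidal AUC across days, loss-of-signal versus DMSO.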

[4] = CCTE_Shafer_MEA_dev_burst_rate: CCTE's Neural Network Formation Assay for Burst Rate, Shafer Lab (AID 2284042);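 note: potency for loss of burst rate below DMSO control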
Procedure, shortened: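 Developmental network assay measuring how 12-day exposure of rat cortical neuron cultures alters bursting on extracellular MEA recordings. Values are AUC of well-mean burst rate across four recording days, relative to DMSO vehicle.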

[5] = CCTE_Shafer_MEA_dev_bursting_electrodes_number: CCTE's Neural Network Formation Assay for Number of Bursting Electrodes, Shafer Lab (AID 2284043; active = hit-call score of the fitted dose curve at least 0.9, where 1 is the maximum;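 note: potency is for loss of bursting electrodes relative to DMSO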)
Procedure, shortened: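 Primary rat cortical neurons plated on 16-electrode MEA wells, exposed from day 0 with compound renewed at DIV 5 and 9. Electrodes bursting ≥1 burst per 2 min counted on days 5, 7, 9 and 12; trapezoidal AUC across days, fitted for loss versus DMSO.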

[6] = CCTE_Shafer_MEA_dev_per_burst_interspike_interval: CCTE's Neural Network Formation Assay for Burst Interspike Interval, Shafer Lab (AID 2284044);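 note: mean spike spacing inside bursts as AUC over recordings on days 5 7 9 12; potency for a decrease of within-burst interspike interval below DMSO level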
Procedure, shortened: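 Rat cortical primary cultures, 16 electrodes/well; compound from plating, renewed with full media change DIV 5 and 9. Spikes via adaptive detector; per-burst ISI well-mean over active bursting electrodes; AUC of DIV 5/7/9/12 recordings; loss-direction fit vs DMSO.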

[7] = CCTE_Shafer_MEA_dev_burst_duration_mean: CCTE's Neural Network Formation Assay for Mean Burst Duration, Shafer Lab (AID 2284045);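 note: curve fitted for loss meaning shorter burst duration than DMSO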
Procedure, shortened: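 Primary rat cortical neurons on 48-well 16-electrode MEA plates, exposed from day 0 with renewal at DIV 5 and 9; spontaneous activity recorded on days 5, 7, 9, 12. Well-mean burst duration across bursting electrodes, collapsed as trapezoidal AUC; DMSO baseline.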

[8] = CCTE_Shafer_MEA_dev_interburst_interval_mean: CCTE's Neural Network Formation Assay for Mean Interburst Interval, Shafer Lab (AID 2284046);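 note: well-mean interburst interval of bursting electrodes as AUC over four recording days; curve fitted for decrease in interburst interval relative to DMSO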
Procedure, shortened: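 Network formation assay in primary rat cortical cultures, exposed from DIV 0 to 12. Mean interburst interval per well, integrated as AUC over four recordings.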

[9] = CCTE_Shafer_MEA_dev_inter_network_spike_interval_mean: CCTE's Neural Network Formation Assay for Mean Inter-network Spike Interval, Shafer Lab (AID 2284047);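 note: potency for a decrease in mean inter-network spike interval below DMSO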
Procedure, shortened: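 Compound was given at plating to primary rat cortical neurons and renewed with full medium changes on DIV 5 and 9. Extracellular activity was recorded on days 5, 7, 9, 12; AUC values were fitted for loss relative to DMSO control.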

[10] = CCTE_Shafer_MEA_dev_network_spike_number: CCTE's Neural Network Formation Assay for Number of Network Spikes, Shafer Lab (AID 2284048);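 for AC50: fit as a loss of signal meaning fewer network spikes than DMSO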
Procedure, shortened: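 Primary rat cortical neurons on PEI/laminin 48-well MEA plates, dosed from plating day 0 for 12 days, renewed at DIV 5 and 9. Network spike counts recorded DIV 5, 7, 9, 12, collapsed as trapezoidal AUC; DMSO baseline.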

[11] = CCTE_Shafer_MEA_dev_network_spike_peak: CCTE's Neural Network Formation Assay for Mean Number of Electrodes in Network Spike, Shafer Lab (AID 2284049);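 note: fitted for loss of signal meaning fewer electrodes in network spikes than DMSO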
Procedure, shortened: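 Network-spike peak electrode count from recordings on days 5, 7, 9 and 12 was combined as trapezoidal area under the curve. Rat cortical cultures were treated continuously from plating, with compound renewed at each feed (DIV 5, 9); fits versus DMSO.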

[12] = CCTE_Shafer_MEA_dev_spike_duration_mean: CCTE's Neural Network Formation Assay for Mean Spike Duration, Shafer Lab (AID 2284051);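 note: mean network spike duration pooled as area under curve over DIV 5 to 12 recordings; potency for a decrease in mean network spike duration versus DMSO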
Procedure, shortened: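 With DMSO as baseline, loss of mean network spike duration was scored from extracellular recordings of rat cortical neurons on MEA plates. Exposure spanned plating to DIV 12; the four recording days were collapsed into one AUC value.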

[13] = CCTE_Shafer_MEA_dev_network_spike_duration_std: CCTE's Neural Network Formation Assay for Standard Deviation of Network Spike Duration, Shafer Lab (AID 2284052);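 note: area under curve of spike duration SD across recording days 5 to 12; hits are decreases in network spike duration SD versus DMSO vehicle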
Procedure, shortened: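 Developing networks of rat cortical neurons were exposed over twelve days in vitro on 48-well MEA plates. Trapezoidal AUC of recordings (DIV 5–12) was analysed for signal loss relative to DMSO vehicle.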

[14] = CCTE_Shafer_MEA_dev_per_network_spike_spike_number_mean: CCTE's Neural Network Formation Assay for Mean Number of Spikes in a Network Spike, Shafer Lab (AID 2284053);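 note: fitted as decrease in spikes per network spike relative to DMSO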
Procedure, shortened: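 First, rat cortical cells (1.5 x 10^5/well) were seeded onto MEA wells; second, dosing began at plating and was refreshed on DIV 5 and 9; finally, network-spike spike counts across DIV 5–12 were summarized as AUC.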

[15] = CCTE_Shafer_MEA_dev_per_network_spike_spike_percent: CCTE's Neural Network Formation Assay for Percent of Spikes in a Network Spike, Shafer Lab (AID 2284054)
Procedure, shortened: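 Rat primary cortical neurons were grown on 48-well MEA plates (16 electrodes/well), exposed from plating day 0 through day 12, with treatment renewed on DIV 5 and 9. Percent of spikes within 0.05 s network-spike peaks was measured, summarised as AUC across days 5, 7, 9, 12.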

[16] = CCTE_Shafer_MEA_dev_LDH: CCTE's Lactate Dehydrogenase Assay for Cytotoxicity in the Neural Network Formation Assay, Shafer Lab (AID 2284068; active = hit-call score of the fitted dose curve at least 0.9, where 1 is the maximum;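 note: exposure for twelve days from plating with re-dosing on DIV 5 and 9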)
Procedure, shortened: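 Developing rat cortical networks on MEA plates are exposed to compound for 12 days from plating. LDH activity is measured spectrophotometrically, with DMSO as baseline.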

[17] = CCTE_Shafer_MEA_dev_AB: CCTE's Alamar Blue Assay for Cytotoxicity in the Neural Network Formation Assay, Shafer Lab (AID 2284083; active = hit-call score of the fitted dose curve at least 0.9, where 1 is the maximum;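 note: resazurin reduction fluorescence as viability of cultured neurons; twelve days of exposure from plating with re-dosing on DIV 5 and 9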)
Procedure, shortened: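 Cytotoxicity companion to the developmental MEA: primary rat cortical neurons, 12-day exposure starting day 0, compound refreshed DIV 5 and 9; resazurin fluorescence, fitted against DMSO vehicle.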

[18] = CCTE_Shafer_MEA_dev_mutual_information_norm: CCTE's Neural Network Formation Assay for Mutual Information Normalization, Shafer Lab (AID 2284091);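 note: mutual information between electrodes summarised as area under curve across four recording days; potency is for a decrease in mutual information relative to DMSO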
Procedure, shortened: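 Primary rat cortical neurons on PEI-coated 48-well MEA plates, 1.5 x 10^5 cells/well, exposed from day 0 through day 12 with re-dosing at DIV 5 and 9. Mutual information between electrodes recorded days 5, 7, 9, 12; trapezoidal AUC, loss-of-signal fit versus DMSO.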

[19] = CCTE_Shafer_MEA_dev_correlation_coefficient_mean: CCTE's Neural Network Formation Assay for Mean Correlation Coefficient, Shafer Lab (AID 2284093);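 note: well mean pairwise spike train correlation integrated as AUC over recording days 5 to 12; potency fitted for loss of correlation relative to DMSO vehicle wells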
Procedure, shortened: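 Extracellular firing from rat cortical networks on 48-well MEAs, DMSO-referenced, negative fitting direction. Compound present from plating to DIV12; mean pairwise correlation per well integrated over DIV5–12 recordings by trapezoidal AUC.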

[20] = TOX21_PR_LUC_Followup_Agonist_viability: Viability Assessment in the Tox21 HEK293 Progesterone Receptor (PR) Agonism Luciferase Follow-Up Assay (AID 2283941; active = hit-call score of the fitted dose curve at least 0.9, where 1 is the maximum;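 note: loss of signal means cytotoxicity so actives lower viability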)
Procedure, shortened: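 Cells were kept 5 days in charcoal-stripped serum medium before plating HEK293-PR-A-luc at 3,000 cells/well. After 5 h they received DMSO-dissolved compound and incubated 16 h at 37C. Viability was taken from CellTiter-Glo ATP luminescence.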

Measured: AC50

COc1ccc2cc3[n+](cc2c1OC)CCc1cc2c(cc1-3)OCO2
active: [1] 106 nM | [2] 145 nM | [3] 161 nM | [4] 92.8 nM | [5] 130 nM | [6] 381 nM | [7] 291 nM | [8] 287 nM | [9] 236 nM | [10] 79.8 nM | [11] 156 nM | [12] 130 nM | [13] 97.4 nM | [14] 109 nM | [15] 117 nM | [16] 88.1 nM | [17] 450 nM | [18] 92.6 nM | [19] 106 nM

CNCCC(Oc1ccc(C(F)(F)F)cc1)c1ccccc1 (stereo not given)
active: [1] 1870 nM | [2] 4190 nM | [3] 2550 nM | [4] 2770 nM | [5] 1790 nM | [6] 3140 nM | [7] 2810 nM | [8] 4180 nM | [9] 1400 nM | [11] 2800 nM | [12] 1880 nM | [13] 2010 nM | [14] 1070 nM | [15] 7650 nM | [16] 2080 nM | [17] 5000 nM | [18] 2580 nM | [19] 4190 nM
inactive: [10]

CC(O)(c1ccc(Cl)cc1)c1ccc(Cl)cc1
inactive: [20]

CC(COc1ccccc1)N(CCCl)Cc1ccccc1 (stereo not given)
inactive: [20]
